PubChem BioAssay AID485341 (National Center for Advancing Translational Sciences (NCATS), 2010)
Hit rate of the full screen: of about 330,000 compounds, about 1,700 (0.52%) were called active. The sample holds actives, similar compounds and a random draw of the others, so the mix is not that of the screen. A number with no mark means an inactive call. The call rests on the fitted dose curve; in most records, active means well fitted inhibition curve with a large enough effect; inconclusive means small, poorly fitted or top-dose-only effect; inactive means no such curve, though single readings can be large or run the other way.

The compounds below were run against Beta-lactamase (Escherichia coli (strain K12)) (UniProt P00811) (assay: qHTS Inhibitors of AmpC Beta-Lactamase (assay without detergent)). Conditions: AmpC nitrocefin hydrolysis, absorbance 480 nm, 0.0001% Triton; series mostly up to 57.1 µM; activity change, negative = inhibition: at the top concentration.
Description: NIH Molecular Libraries Probe Production Network [MLPCN] NIH Chemical Genomics Center [NCGC] Assay Provider: Professor Brian Shoichet, UCSF Assay Overview: This aggregation profiling approach exploits the sensitivity of aggregate formation to detergent. Inhibition of b-lactamase is measured in the presence and absence of 0.01% Triton X-100. This particular assay had the prescence of 0.01% Triton X-100. See Pubchem assay "Promiscuous and Specific Inhibitors of AmpC Beta-Lactamase (assay without detergent)" for related screen. Compounds that inhibit only in the absence of detergent are considered likely promiscuous aggregators. A screen of 1,030 compounds was performed in Brian Shoichet's lab in 96-well format. AmpC activity was measured by following the absorbance at 480 nm. Nitrocefin is a chromogenic substrate: while nitrocefin is yellow (lmax 390 nm), the product of its hydrolysis is red (lmax 486 nm, 17,000 M-1). AmpC beta lactamase was provided by Shoichet Lab, UCSF.
Buffer: 20 mM phosphate buffer, pH 7.0 Triton X-100: No Detergent screen: 0.0001%, Detergent screen: 0.01%. Reagents/Controls: Buffer in columns 3 and 4 as negative control (no enzyme). 5.3 nM AmpC in columns 1, 2, 5-48. Titration of UCSF compound 9 control (from 10 mM, then 1:2) pin-transferred to column 2. Column 1 is neutral (100% activity). Assay Steps: Six uL of reagents were dispensed to 1536-well Greiner black clear bottom plates. Compounds and controls (23 nL) were transferred via Kalypsys PinTool. The plates were incubated for 15 min at room temperature, and then 2 uL of 800 uM solution of nitrocefin was added to start the reaction. The plates were immediately transferred to and read every 20 seconds for 4 min on ViewLux (Perkin-Elmer) High-throughput CCD imager using 480 nm absorbance protocol. During dispense, reagent bottles were kept submerged into 4 deg C water bath. Keywords: NIH Roadmap, MLSCN, MLI, MLSMR, qHTS, NCGC, AmpC Beta-Lactamase, Aggregation
Further: nearly all actives have a fitted effect of over 20% in size.
Potency means the concentration at half of the fitted maximal effect.

Sequence of Beta-lactamase (Escherichia coli (strain K12)) (P00811 whole entry, looked up): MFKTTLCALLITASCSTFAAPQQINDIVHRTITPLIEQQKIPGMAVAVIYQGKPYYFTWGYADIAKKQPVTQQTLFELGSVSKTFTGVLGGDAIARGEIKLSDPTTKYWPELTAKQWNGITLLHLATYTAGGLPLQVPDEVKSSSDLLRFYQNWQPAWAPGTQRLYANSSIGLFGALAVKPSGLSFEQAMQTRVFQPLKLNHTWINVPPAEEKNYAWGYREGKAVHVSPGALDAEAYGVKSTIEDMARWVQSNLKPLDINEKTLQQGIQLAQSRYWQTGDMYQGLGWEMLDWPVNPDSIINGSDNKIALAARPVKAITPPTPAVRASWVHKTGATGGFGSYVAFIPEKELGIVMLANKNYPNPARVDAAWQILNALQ

Row | Structure (SMILES) | Potency | activity change, negative = inhibition [%]
1 | COc1ccc(CC2c3cc(OC)c(OC)cc3CC[N+]2(C)CCC(=O)OCCCCCOC(=O)CC[N+]2(C)CCc3cc(OC)c(OC)cc3C2Cc2ccc(OC)c(OC)c2)cc1OC (stereo unspecified) | – | 145
2 | CCOC(=O)N1CCN(Cc2nc3c(c(=O)n(C)c(=O)n3C)n2Cc2ccccc2)CC1 | – | -89.9
3 | Cc1ccc(C(C)NC(=O)Cn2nc(C)c([N+](=O)[O-])c2C)cc1 (stereo unspecified) | – | -16.3
4 | COc1cccc(OC)c1C(=O)Nc1c(C(=O)N2CCN(c3ccccn3)CC2)oc2ccccc12 | – | 100
5 | Nn1c(Cc2cccc3ccccc23)nnc1SCC(=O)N1CC(=O)Nc2ccccc21 | – | 13.7
6 | O=C(CC1CCCCC1)NCc1ccco1 | – | -0.34
7 | CN(C)c1ccc(C(CNC(=O)c2ccc(F)cc2)c2c[nH]c3ccccc23)cc1 (stereo unspecified) | 14.1 µM (active) | –
8 | COc1ccc(NC(=O)c2sccc2SCC#N)cc1 | 4.47 µM (active) | –
9 | N#CCC(=O)Nc1ccc(C(=O)OCC(=O)Nc2sc3c(c2C#N)CCCC3)cc1 | 14.1 µM (active) | –
10 | O=[N+]([O-])c1cc(Cl)cc(/C=N/NC(=S)Nc2cc(S(=O)(=O)N3CCOCC3)ccc2Cl)c1O | – | -46.8
11 | O=S(=O)(c1cccc2nonc12)N1CCN(c2cccc(Cl)c2)CC1 | – | -29.9
12 | Cc1ccccc1Nc1nnc(SCC(=O)c2cc3ccccc3o2)s1 | – | -49.2
13 | CN1CCN(Cc2nc3c(c(=O)n(C)c(=O)n3C)n2Cc2cccc3ccccc23)CC1 | – | 19.2
14 | COc1ccc(C2N3CC(C)(C)CN23)cc1 (stereo unspecified) | – | -13.2
15 | CC(=O)Nc1ccc(S(=O)(=O)Nc2nc(-c3ccc(C(C)(C)C)cc3)cs2)cc1 | 35.5 µM (active) | –
16 | COC(=O)C(C)NC(=O)COc1ccc2ccccc2c1 (stereo unspecified) | – | -18.4
17 | C=CCn1c(C2CC(=O)N(c3ccc(C)cc3)C2)nc2ccccc21 (stereo unspecified) | – | 8.29
18 | CN(C)/N=C/c1cc(Cl)cc([N+](=O)[O-])c1O | – | -14.3
19 | CCOC(=O)c1sc(NC(=O)CSc2nc(O)c(Cc3ccccc3)c(=O)[nH]2)nc1C | 15.8 µM (active) | –
20 | Cc1cc(C)n(-c2ccc3nncn3n2)n1 | – | -5.01
21 | CC(C)N(C(=O)CSc1nnc(NC2CC2)s1)c1ccccc1 | – | -17.1
22 | Cc1ccc2c(c1)c1ncnc(N3CCc4ccccc4C3)c1n2C | – | 1.78
23 | CC(C)n1c(=O)c(C=Nc2ccc(Br)cc2)c(O)n(Cc2ccco2)c1=O | 14.1 µM (active) | –
24 | CCOP(=O)(OCC)C(Nc1ccc([N+](=O)[O-])cc1)c1ccc(Cl)cc1 (stereo unspecified) | – | 83.3
25 | O=C(Cn1nc(Cc2cccnc2)c2ccccc2c1=O)NCC1CCCO1 (stereo unspecified) | 0.501 µM (active) | –
26 | CCOc1ccc(-n2cnc3c(=O)[nH]c(N)nc32)cc1 | – | -18.8

Row | Structure (SMILES) | Potency | activity change, negative = inhibition [%]
27 | O=C(CN1C(=O)/C(=C/c2ccccc2F)Sc2ccccc21)NCc1cccnc1 | – | 131
28 | COc1cccc(NC(=S)N(CCc2c(C)[nH]c3ccccc23)Cc2ccco2)c1 | – | -26.2
29 | CSc1ccccc1NC(=O)c1cc(C2CC2)on1 | – | -8.82
30 | Cn1c2cc(B(O)O)sc2c2cnn(Cc3ccccc3F)c(=O)c21 | 2.82 µM (active) | –
31 | Cc1ccc(NC(=O)CC2S/C(=N/N=C3\CCCc4ccccc43)NC2=O)cc1 (stereo unspecified) | 3.16 µM (active) | –
32 | CCOC(=O)N1CCN(C(=O)CSc2nc(C)nc3c2c(=O)n(C)c(=O)n3C)CC1 | – | -9.25
33 | Cn1c(=O)c2c(SCC(=O)N3CCOCC3)nc(C3CC3)nc2n(C)c1=O | 10 µM (active) | –
34 | OCCNCCOc1ccc(Cl)c(Cl)c1 | – | -15.5
35 | COc1ccc(C(=O)CC(=O)C(=O)Nc2cc([N+](=O)[O-])ccc2OC)cc1 | – | -18.2
36 | Nc1cc(C(F)(F)F)ccc1N1CCOCC1 | – | -6.49
37 | COc1ccc(C(C#N)Nc2ccccc2C)cc1 (stereo unspecified) | – | 12.4
38 | CCCc1nc(SCC(=O)N2CCCC2)c2c(=O)n(C)c(=O)n(C)c2n1 | – | 49.1
39 | Cc1[nH]c2ccccc2c1CCN(Cc1cccs1)C(=S)NC(C)(C)C | – | -0.689
40 | CCN(CC)C(=O)C1CCC(C)(C(=O)O)C1(C)C (stereo unspecified) | – | -16.7
41 | COc1ccccc1C1SCCN1C(=O)c1ccc([N+](=O)[O-])cc1 (stereo unspecified) | – | -44.7
42 | Cc1cc2ccccc2n1CCC(=O)O | – | 4.27
43 | Cc1ccc(OCC(=O)NC(C)c2ccccc2)c([N+](=O)[O-])n1 (stereo unspecified) | – | 7.38
44 | Cc1cccc(N2C(=O)SC(SC(=Nc3ccccc3)Nc3ccccc3)C2=O)c1 (stereo unspecified) | – | -30.1
45 | COc1ccccc1C(=O)Nc1ccc(OCc2nnc3c4ccccc4c(C)nn23)cc1 | – | 208
46 | CC(OC(=O)CCCOc1ccccc1)C(=O)Nc1ccc(Cl)cn1 (stereo unspecified) | – | -29.5
47 | Cc1ccc(NC(=O)CCNC(=O)c2ccc([N+](=O)[O-])cc2)cc1S(=O)(=O)N1CCOCC1 | – | -16.7
48 | Cc1ccc(NC(=O)CC2C(=O)N(Cc3ccccc3)C(=S)N2NC(=O)c2cccc(F)c2)c(C)c1 (stereo unspecified) | 31.6 µM (active) | –
49 | S=C(NCCC1=CCCCC1)Nc1ccccc1 | – | -29.9
50 | O=C(NC1CCCCC1)c1cc(C2CC2)on1 | – | -16.9
51 | CC(=O)c1ccccc1NC(=O)CC1(CC(=O)O)CCCCC1 | – | -18.6
